An excerpt weighted towards active compounds, which were near 3.4% of everything screened.
PP5 primary: blocks human protein phosphatase 5 activity | P53041 | purified PP5c, OMFP substrate fluorescence | inhibition, % at 6.7 µM | 320,000 compounds, 0.18% hits | AID 1987;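 active = inhibition above the campaign's mean inhibition across all tested compounds plus 3 SD, cut at about 9.5% in these data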;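 note: 0% = DMSO only and 100% = 100 µM cantharidin control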
Target sequence (P53041 whole entry, looked up): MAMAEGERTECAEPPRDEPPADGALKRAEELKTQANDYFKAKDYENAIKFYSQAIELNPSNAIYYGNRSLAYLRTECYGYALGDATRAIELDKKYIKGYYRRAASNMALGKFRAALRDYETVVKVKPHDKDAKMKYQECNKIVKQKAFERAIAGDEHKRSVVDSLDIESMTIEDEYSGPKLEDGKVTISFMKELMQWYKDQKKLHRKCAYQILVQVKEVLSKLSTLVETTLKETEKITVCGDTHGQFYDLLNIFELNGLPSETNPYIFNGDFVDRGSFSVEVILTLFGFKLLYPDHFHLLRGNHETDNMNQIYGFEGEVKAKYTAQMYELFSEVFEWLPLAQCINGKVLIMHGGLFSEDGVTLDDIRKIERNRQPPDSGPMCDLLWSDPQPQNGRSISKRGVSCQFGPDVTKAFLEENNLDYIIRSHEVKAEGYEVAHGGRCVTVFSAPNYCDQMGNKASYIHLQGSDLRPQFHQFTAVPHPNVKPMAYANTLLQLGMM
PAFAH1B3 inh: blocks human PAF acetylhydrolase 1B catalytic subunit 3. Q15102. recombinant PAFAH1B3, FP-rhodamine probe, fluorescence polarization. inhibition, % at 3.39 µM. 340,000 compounds, 0.28% hits;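 active = inhibition above the screen-wide average of all tested compounds plus 3 SD, cut at about 25% in these data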;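 note: 0% = enzyme with DMSO only and 100% = wells lacking PAFAH1B3 protein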
PP1 counter: counter-screen for PP5 inhibitors: inhibitors of human PP1-alpha. P62136. purified PP1alpha, OMFP fluorescence. inhibition, % at 6.7 µM. 320,000 compounds, 0.9% hits. AID 2235;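 active = inhibition above the mean inhibition of all tested compounds plus 3 SD, computed separately for each screening campaign, cut at about 15% in these data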
pPAFAH FP inh: pPAFAH (human) enzyme inhibition. AID 463082. Q13093. inhibition, % at 3.39 µM. 330,000 compounds, 1.5% hits. recombinant pPAFAH, FP-rhodamine probe fluorescence polarization;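 active = inhibition above the mean inhibition across the screen plus 3 SD, cut at about 25% in these data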;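 note: inhibitors block binding of the rhodamine activity-based probe so polarization drops; 0% = enzyme with DMSO and 100% = wells lacking pPAFAH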
PAFAH2 inh: PAFAH2 (human) inhibition | inhibition, % at 3.39 µM | recombinant PAFAH2, FP-rhodamine activity probe, fluorescence polarization | 340,000 compounds, 0.99% hits;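 active = inhibition above the mean over all tested compounds plus 3 SD, cut at about 30% in these data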;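 note: inhibitors block probe labeling of enzyme so polarization drops; 0% = enzyme with DMSO and 100% = wells lacking PAFAH2 protein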
PAFAH1B2 FP inh: blocks human PAF acetylhydrolase 1b catalytic subunit 2. P68402. recombinant PAFAH1B2, FP-rhodamine activity probe, fluorescence polarization. AID 492953. inhibition, % at 3.39 µM. 340,000 compounds, 1.2% hits;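 active = inhibition above the mean of all tested compounds plus 3 SD, cut at about 24% in these data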;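 note: 0% = enzyme with DMSO and 100% = wells lacking PAFAH1B2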
PP1 inh confirm: confirmation of human PP1 phosphatase inhibitors. shares compounds with PP1 counter. purified PP1alpha, OMFP substrate fluorescence. inhibition, % at 6.7 µM. 1,900 compounds, 52% hits;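 active = mean PP1 inhibition above a set limit taken from the earlier primary screen, cut at about 15% in these data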
PP5 inh counter: inhibits human PP5 phosphatase in PP1 counter-screen | shares compounds with PP1 counter | purified PP5c, OMFP fluorescence | 1,900 compounds, 4% hits | inhibition, % at 6.7 µM | AID 2360;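 active = mean PP5 inhibition over triplicate wells above about 9.5% taken from the earlier PP1 screen, limit read from the data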
* hit, by the source's call; · = not tested or not shown.

SMILES	PP5 primary	PAFAH1B3 inh	PP1 counter	pPAFAH FP inh	PAFAH2 inh	PAFAH1B2 FP inh	PP1 inh confirm	PP5 inh counter
COc1ccc(-n2c(SCC(=O)Nc3sc4c(c3C#N)CCCC4)nnc2-c2ccccc2OC)cc1	3	0	18*	2	-14	-4	4	-1
Cc1cccc(Nc2nc(-c3ccccn3)cs2)n1	9	7	64*	6	0	4	53*	2
O=C(CN1C(=O)NC2(CCCCCC2)C1=O)c1cccs1	0	8	-1	7	8	-1	·	·
CCN(CC)S(=O)(=O)c1cc(NC(=O)Cc2ccc(S(=O)(=O)N3CCOCC3)s2)ccc1Cl	·	-6	·	·	22	-5	·	·
COc1ccc(N2CCN(C(=O)CSc3ccccc3)CC2)cc1	4	8	-4	14	-2	0	·	·
CCc1nc2ccc(C(=O)Nc3ccc(NC(C)=O)cc3)cc2nc1CC	1	2	1	1	-4	3	·	·
CCOc1ccccc1C(=O)NCC(=O)NCC(c1ccc(OC)cc1)N1CCOCC1 (stereo unspecified)	-1	2	23*	0	-1	-1	-2	-3
COc1ccc(CNC(=O)CCn2c(=O)[nH]c3ccccc3c2=O)cc1	-2	2	-4	7	3	0	·	·
O=c1c2cc(NC(=S)NC3CCCC3)ccc2nc2n1CCCCC2	-2	-4	-3	-3	2	8	·	·
COc1ccc(CCNc2nc(-c3ccccn3)cs2)cc1OC	3	6	47*	7	-2	2	41*	-5
N#Cc1c(-c2ccccc2)nc(SCc2ccc(Cl)cc2)[nH]c1=O	6	-1	18*	8	-10	35*	12	-2
O=C(COC(=O)c1cccnc1Cl)Nc1ccc(N2CCCCC2)cc1	-2	5	-2	6	22	5	·	·
CCc1cccc(NC(=O)C2CCCN2S(=O)(=O)c2ccccc2C(F)(F)F)c1 (stereo unspecified)	·	11	·	·	5	5	·	·
O=C(NC1CCN(Cc2ccccc2)CC1)C1CCN(S(=O)(=O)c2cccc([N+](=O)[O-])c2)CC1	-1	-8	1	1	5	-2	·	·
O=C(c1cc(-c2ccco2)on1)N1CCN(C(c2ccccc2)c2ccccc2)CC1	3	-1	19*	0	-6	2	7	-1
C=CCn1c(C)cc(-c2csc(N)n2)c1C	0	-1	15	16	9	2	·	·
O=C(NC(Nc1nc2ccc([N+](=O)[O-])cc2s1)(C(F)(F)F)C(F)(F)F)c1cccnc1	0	10	-1	7	-3	5	·	·
Cc1ccc(S(=O)(=O)N2CCCCC2)cc1NC(=O)c1ccncc1	·	-4	·	·	8	2	·	·
O=C(COC(=O)C12CC3CC(CC(C3)C1)C2)NCc1ccccc1	·	7	·	3	29	6	·	·
Cc1ccc(C(=O)N/C(=C/c2ccc(-c3cc(C(F)(F)F)ccc3Cl)o2)C(=O)NCc2cccnc2)cc1	3	-4	22*	8	-8	-4	13	3
CC1Cc2ccccc2N1Cc1cc(=O)n2ccsc2n1 (stereo unspecified)	-4	3	22*	0	14	-2	19*	-2
Cc1nn(-c2ccc(Cl)cc2)c(Cl)c1/C=N/NC(=O)c1ccc(NS(=O)(=O)c2cccs2)cc1	2	0	19*	22	-18	-7	15	1
C[C@]12C=CC(=O)C=C1CC[C@@H]1C2=CC[C@]2(C)[C@@H](C(=O)CN3CCN(c4cc(N5CCCC5)nc(N5CCCC5)n4)CC3)CC[C@@H]12	13*	11	26*	8	6	0	50*	25*
COc1ccc(NC(=O)CNc2ccccc2C(C)=O)cc1S(=O)(=O)N1CCOCC1	·	9	·	1	12	10	·	·
O=C1CC(c2ccc(Cl)cc2)SC(N(c2ccccc2)c2ccccc2)=N1 (stereo unspecified)	-1	4	-2	4	-5	13	·	·
SMILES	PP5 primary	PAFAH1B3 inh	PP1 counter	pPAFAH FP inh	PAFAH2 inh	PAFAH1B2 FP inh	PP1 inh confirm	PP5 inh counter
CC(C)CN(C(=O)Cn1c(C(F)(F)F)nc2ccccc21)c1c(N)n(Cc2ccccc2)c(=O)[nH]c1=O	·	11	·	·	-3	4	·	·
Cc1cc(NC(=O)CSCC(=O)N(C)Cc2ccc(Cl)c(Cl)c2)no1	2	1	-3	-1	-5	0	·	·
Cc1ccc(SCC(=O)Nc2nnc(C(C)(C)C)s2)cc1	3	-6	4	7	-12	-36	·	·
Cc1nc(-c2ccccn2)nc(SCC(=O)c2ccc(F)cc2)c1Cl	3	2	27*	-6	4	0	41*	-3
COc1ccccc1CC(=O)NC12CC3CC(CC(C3)C1)C2	-1	4	3	-1	1	0	·	·
COc1ccc(CCNC(=O)Cc2ccsc2)cc1	0	-4	-3	3	0	6	·	·
C#CCOCCOCCOCCNc1nc(N2CCN(C(=O)CCCCCCCCCCNC(=O)[C@H](CCCCN)n3cc(CCO)nn3)CC2)nc(N2CCN(C(=O)CCCCCCCCCCNC(=O)[C@H](CCCN=C(N)N)n3cc(C[C@@H](C)CC)nn3)CC2)n1	5	-5	45*	-6	-10	7	44*	2
COc1ccc(/C=C2\SC(=O)N(CCC(=O)Nc3ccc(S(=O)(=O)Nc4nccs4)cc3)C2=O)cc1	4	-57	21*	-39	-67	-24	10	1
c1ccc(C[C@H]2CNCCN2CC2(c3ccccc3)CC2)cc1	-1	2	1	1	-2	7	·	·
O=C(O)C1C2CCC(O2)C1C(=O)NCc1ccccc1Br (stereo unspecified)	34*	3	17*	-1	4	2	10	17*
Cc1ccc(NC(=O)c2ncn(CCCN(C)CCc3ccccn3)n2)cc1C	·	4	·	·	-9	7	·	·
CC(=O)NC(c1cccs1)c1cc(F)c2cccnc2c1O (stereo unspecified)	0	14	-6	4	6	1	·	·
Cc1c(C(=O)Nc2ccc(S(N)(=O)=O)cc2)oc2ccc(Cl)cc12	1	3	3	-2	-1	-2	·	·
